Out of some 2,300 compounds screened, about 430 (19%) were called active.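 The calls were made as follows: active = remaining agonist calcium response no higher than 100% minus 3 SD of agonist-only control wells, with starting fluorescence near control levels; inactive = the rest.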 Not all results are given here.

In the test the target is Mas-related G-protein coupled receptor member X1 (Homo sapiens) (UniProt Q96LB2). The experiment in a line: MrgX1 receptor antagonists, duplicate retest, confirmation, HEK293 cells, Fluo-4 calcium flux (AID 602420). Conditions: MrgX1-HEK293, BAM8-22 calcium flux, at 10 µM; hits give low values.
Mas-related G-protein coupled receptor member X1 (Homo sapiens), sequence (Q96LB2 whole entry, looked up): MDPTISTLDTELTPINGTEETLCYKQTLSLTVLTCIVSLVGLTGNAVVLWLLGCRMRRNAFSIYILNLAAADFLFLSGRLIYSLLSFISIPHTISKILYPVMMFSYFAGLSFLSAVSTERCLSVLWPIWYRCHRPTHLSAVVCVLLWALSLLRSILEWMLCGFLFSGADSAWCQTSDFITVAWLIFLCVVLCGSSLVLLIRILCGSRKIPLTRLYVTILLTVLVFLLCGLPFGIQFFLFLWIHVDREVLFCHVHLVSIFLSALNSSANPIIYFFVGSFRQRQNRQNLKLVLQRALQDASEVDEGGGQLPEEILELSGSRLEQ
Take `CC(Oc1ccc(F)cc1)C(=O)Nc1ccccc1C(=O)NC1CC1` (stereo unspecified): the remaining BAM8-22 calcium response % of control (hits give low values) result was “inactive”.
For the molecule `O=C(Cc1ccccn1)c1ccc(O)cc1O`, the remaining BAM8-22 calcium response % of control (hits give low values) was 77.8% (active).
Then `COc1ccccc1Oc1nc(-c2cccnc2)nc2ccccc12`, with “inactive”.
As for `CCCCC(=O)Nc1ccc2c(c1)C(=O)NC2=O`, the remaining BAM8-22 calcium response % of control (hits give low values) result was “inactive”.
Consider `CCOC(=O)Nc1ccc2c(c1)N(C(=O)CCN1CCN(CCO)CC1)c1ccccc1CC2`, for which the remaining BAM8-22 calcium response % of control (hits give low values) result is “inactive”.
`CC1CCN(S(=O)(=O)c2nnc(NC(=O)COc3ccccc3F)s2)CC1`: the remaining BAM8-22 calcium response % of control (hits give low values) result was “inactive”.
Consider `Cc1cccc(NC(=O)COc2ccccc2C)n1`, for which the remaining BAM8-22 calcium response % of control (hits give low values) result is “inactive”.
Consider `CCOc1ccccc1C1CC(c2ccc(Cl)cc2)Nc2nc(N)nn21` (stereo unspecified), for which the remaining BAM8-22 calcium response % of control (hits give low values) result was “inactive”.
For `CCOC(=O)CNC(=O)CSc1nc2cccnc2n1CC` the value was “inactive”; for `CCC(C)c1ccccc1N1CC(C(=O)N2CCN(S(=O)(=O)c3ccc(F)cc3)CC2)CC1=O` (stereo unspecified), 84.2% (active).
For `c1ccc(-c2[nH]ncc2-c2nc3ccccc3[nH]2)cc1` the value was “inactive”; for `CCC1CCCCN1CCNC(=O)c1[nH]c(C)c(C(C)=O)c1C` (stereo unspecified), “inactive”.
Consider `CCOC(=O)c1c(NC(=O)CNC2CCCc3ccccc32)sc(C(N)=O)c1C` (stereo unspecified), for which the remaining BAM8-22 calcium response % of control (hits give low values) result was “inactive”.
As to `COc1ccc(C(=O)CSc2n[nH]c(N)n2)cc1`, the remaining BAM8-22 calcium response % of control (hits give low values) entry was “inactive”.
Regarding `C=CCNC(=O)c1cc(-c2ccccc2O)on1`, the remaining BAM8-22 calcium response % of control (hits give low values) was 84.3% (active).
For `COc1cc(C2/C(=C(\O)c3ccc4c(c3)CC(C)O4)C(=O)C(=O)N2Cc2ccco2)ccc1O` (stereo unspecified) the value was “inactive”; for `N#CC1=C(N)Oc2c(sc3ccccc23)C1c1ccco1` (stereo unspecified), “inactive”.
On to `CCCCOC(=O)CNc1nnc(SCC(=O)OCC)[nH]c1=O`, for which the remaining BAM8-22 calcium response % of control (hits give low values) is 70.5% (active).
For `CCCCCCCCCCOC(=O)Cn1c(COc2ccc(C)cc2)[n+](C)c2ccccc21` the value was “inactive”.
As to `CCOc1ccc(NC(=O)CCNC(=O)c2ccc(Br)cc2)cc1`, the remaining BAM8-22 calcium response % of control (hits give low values) result is “inactive”.
For the molecule `Cc1cc(Nc2cc(N3CCN(C)CC3)nc(Sc3ccc(NC(=O)C4CC4)cc3)n2)n[nH]1`, the remaining BAM8-22 calcium response % of control (hits give low values) was 84% (active).
Turning to `O=C(O)CSC(NC(=O)c1cccnc1)(C(F)(F)F)C(F)(F)F`, the remaining BAM8-22 calcium response % of control (hits give low values) entry is “inactive”.
For the molecule `COc1cc(CCC(=O)Nc2ccncc2Cl)cc(OC)c1OC`, the remaining BAM8-22 calcium response % of control (hits give low values) result was “inactive”.
For the molecule `CC(=O)N(C1=C(Cl)C(=O)c2ccccc2C1=O)c1ccc(C(=O)O)cc1`, the remaining BAM8-22 calcium response % of control (hits give low values) entry was “inactive”.
Consider `O=C(c1ccc(O)cc1)c1ccc(C(=O)O)c(C(=O)O)c1`, for which the remaining BAM8-22 calcium response % of control (hits give low values) entry was “inactive”.
In the case of `O=C(COC(=O)C1CCN(S(=O)(=O)c2ccc3c(c2)OCCO3)CC1)Nc1ccccc1OC(F)F`, the remaining BAM8-22 calcium response % of control (hits give low values) result was “inactive”.
On to `Cc1nc(N2CCN(c3ccccn3)CC2)c2c(C)c(C(=O)Nc3ccc(F)c(Cl)c3)sc2n1`, for which the remaining BAM8-22 calcium response % of control (hits give low values) is 70.4% (active).
As to `O=C(NC1CCCCC1)C1c2ccccc2C(=O)N1Cc1ccco1` (stereo unspecified), the remaining BAM8-22 calcium response % of control (hits give low values) entry is “inactive”.
On to `COc1ccc([N+](=O)[O-])cc1NC(=O)COC(=O)/C=C/c1ccco1`, for which the remaining BAM8-22 calcium response % of control (hits give low values) result was “inactive”.
With `CN(C)CCn1c(=S)[nH]c2ccc(Cl)cc2c1=O`, the remaining BAM8-22 calcium response % of control (hits give low values) result was “inactive”.
For `COc1cccc(CCNC(=O)COc2cccc3c2OC(C)(C)C3)c1` the value was “inactive”.
For the molecule `CCN(C(=O)CSc1nnc2ccccn12)C1CCS(=O)(=O)C1` (stereo unspecified), the remaining BAM8-22 calcium response % of control (hits give low values) result was “inactive”.
For `O=C(c1cccs1)C1C(c2ccc(Br)cc2)NC(=S)NC1(O)C(F)(F)F` (stereo unspecified), the remaining BAM8-22 calcium response % of control (hits give low values) entry is “inactive”.
`CCc1cc(=O)oc2cc(C)cc(OCC(=O)N3CCC[C@@H]3C(=O)O)c12`: the remaining BAM8-22 calcium response % of control (hits give low values) entry is “inactive”.
Take `CCCCCCCCCCOC(=O)Cn1c(COc2cccc(OC)c2)[n+](C)c2ccccc21`: the remaining BAM8-22 calcium response % of control (hits give low values) was 53.5% (active).
For the molecule `CCOc1ccc(C(=O)NC2CCN(S(=O)(=O)CC)CC2)cc1`, the remaining BAM8-22 calcium response % of control (hits give low values) entry is “inactive”.
Then `O=C(CSc1nncn1-c1cccnc1)N1CCOCC1`, with “inactive”.
With `COC(=O)c1sccc1NS(=O)(=O)c1ccc(F)cc1F`, the remaining BAM8-22 calcium response % of control (hits give low values) was 80% (active).
For `COc1ccc(S(=O)(=O)N2CCOCC2)c(C)c1C`, the remaining BAM8-22 calcium response % of control (hits give low values) result is “inactive”.
On to `O=C(C1CCN(S(=O)(=O)c2cnc[nH]2)CC1)N1CCN(Cc2ccc3c(c2)OCO3)CC1`, for which the remaining BAM8-22 calcium response % of control (hits give low values) result is “inactive”.
For the molecule `O=C(Nc1ccc(Cl)cc1)Nc1ccc(Oc2cccnc2)nc1`, the remaining BAM8-22 calcium response % of control (hits give low values) is 80.3% (active).
For `CCN(CC)CC(=O)Nc1nn(-c2ccccc2)nc1C(N)=O` the value was “inactive”.
In the case of `O=C(CSc1ncccn1)NC(=O)NCc1ccccc1`, the remaining BAM8-22 calcium response % of control (hits give low values) result is “inactive”.
For `COc1ccc(-n2c(SCC(=O)NCc3ccco3)nnc2-c2c[nH]c3ccccc23)cc1` the value was “inactive”.
As for `C=CCNC(=O)c1csc(-c2ccccc2)n1`, the remaining BAM8-22 calcium response % of control (hits give low values) result was “inactive”.
Then `O=C(CSc1c2c(nc3ccc(Cl)cc13)CCCC2)NCc1ccco1`, with “inactive”.

(Values after PubChem BioAssay AID602420 (Johns Hopkins Ion Channel Center, 2012).)
